67 compounds from PubChem BioAssay AID602342 (Broad Institute, 2012) can be followed below.

Each structure is given as a SMILES string. In all, about 340,000 compounds went through this assay and about 1,000 (0.29%) were called active. The full list was thinned out, with actives kept by preference. Unmarked numbers belong to inactive results.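 Rule for the calls: active = mean replicate activation score at least 90 and every replicate individually at or above 90; inconclusive = only one of the two criteria met; inactive = neither criterion met.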

This experiment is described as follows: miR-122 Renilla sensor signal increase in Huh7, primary screen, miR-122 inhibitor project, cell-based, single point, plate reader (AID 602342).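 Note: higher luciferase means less miR-122 activity so hits act as miR-122 inhibitors.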 The conditions noted are these: Huh7 miR-122 Renilla luciferase sensor, 48 h, active compounds read high, neutral wells = 0, positive control = 100.

Consider `COc1cccc(CN2[C@H](CO)[C@@H]3c4ccccc4N(C(=O)c4ccncc4)C[C@@H]32)c1`, for which the activation (reporter increase) (at 16.7 µM unless noted) is 46.9%.
On the same count and under the same terms, for `COc1ccc(C(=O)N2C[C@@H]3[C@H](c4ccccc42)[C@H](CO)N3Cc2ccc3c(c2)OCO3)cc1` the value was 247% (active); for `COc1ccccc1NC(=O)N1C[C@H]2[C@@H](c3ccccc31)[C@H](CO)N2Cc1ccc2c(c1)OCO2`, 28.6%.
In the case of `O=C(c1ccncc1)N1C[C@H]2[C@@H](c3ccccc31)[C@H](CO)N2C(=O)c1ccccn1`, where the note is “at 16.7 µM unless noted”, the activation (reporter increase) was -28.6%.
The same measure, in the same setting: then `C/C=C/c1ccc([C@H]2[C@@H](CO)N(S(C)(=O)=O)[C@@H]2CN(C)C(=O)CC)cc1`, with 6.25%.
The same measure, in the same setting: then `CN1C(=O)c2cc(NS(=O)(=O)c3ccc(Cl)cc3)ccc2OC[C@@H]2O[C@H](CC(=O)O)CC[C@@H]21`, with 5.56%; and `O=C(Nc1ccc2c(c1)[C@H]1C[C@@H](CC(=O)N3CCc4ccccc4C3)O[C@H](CO)[C@H]1O2)Nc1ccccc1F`, with -7.95%.
Same read-out and setting: for `CO[C@@H]1CN(C)C(=O)c2ccc(NS(=O)(=O)c3ccc(Cl)cc3)cc2OC[C@@H](C)N(C)C[C@H]1C` the value was -8.17%; for `Cc1ccc(C(=O)Nc2ccccc2C(=O)NC2CCCCC2)cc1S(=O)(=O)N1CCOCC1`, -2.85% [at 12.5 µM].
In the case of `C=CCNC(=O)c1ccccc1NC(=O)c1ccc(Cl)c(S(=O)(=O)Nc2cccc(C)c2C)c1`, the activation (reporter increase) (at 16.7 µM unless noted) is 155% [at 12.5 µM] (active).
Turning to `COC(=O)c1ccc(C(=O)Nc2cc(Cl)ccc2Cl)cc1NC(=O)c1ccccc1C`, the activation (reporter increase) (at 16.7 µM unless noted) is -1.04% [at 12.5 µM].
On the same count and under the same terms, for `CCC(=O)N(C)C[C@@H]1Oc2ncc(C#C[C@H](C)O)cc2C(=O)N([C@@H](C)CO)C[C@@H]1C` the value was 1.39%; for `Cc1ccccc1S(=O)(=O)N1C[C@H](O)COC[C@H]2O[C@H](CC(=O)N3CCCCC3)CC[C@@H]21`, 8.99%; for `Cc1cccc(CNS(=O)(=O)c2ccc(-c3cnc(C4CC4)o3)cc2)c1`, 3.02% [at 12.5 µM].
The same measure, in the same setting: then `COc1ccc(CNS(=O)(=O)c2ccc(-c3cnc(C4CC4)o3)cc2)cc1`, with -3.38% [at 12.5 µM].
Still for that read-out and setting: then `Cc1cccc(NS(=O)(=O)c2ccc(-c3cnc(C4CC4)o3)cc2)c1`, with 186% [at 12.5 µM] (active); and `C[C@@H]1CN([C@H](C)CO)C(=O)c2cccc(NS(=O)(=O)c3ccc(F)cc3)c2O[C@H]1CN(C)Cc1ccc(Oc2ccccc2)cc1`, with 3.49%; and `O=C(NC1CCCC1)[C@H]1[C@H](CO)[C@H]2Cn3c(ccc(-c4ccccc4)c3=O)[C@H]2N1CCc1ccccc1`, with -0.306%.
As for `C[C@H](CO)N1C[C@H](C)[C@H](CN(C)C(=O)Nc2ccccc2C(F)(F)F)OCc2cn(nn2)CCCC1=O`, under “at 16.7 µM unless noted”, the activation (reporter increase) is -4.03%.
On the same count and under the same terms, for `N=c1n(Cc2ccc(Cl)cc2)c2ccccc2n1CC(O)c1ccco1` (stereo not drawn) the value was 262% [at 12.5 µM] (active); for `Cn1c(=N)n(CC(O)c2cccs2)c2ccccc21` (stereo not drawn), -2.61% [at 12.5 µM]; for `C[C@H](CO)N1C[C@H](C)[C@@H](CN(C)C(=O)Nc2ccc3c(c2)OCO3)OCCCC[C@H](C)Oc2ccc(NC(=O)Nc3ccc(F)cc3)cc2C1=O`, -4.3%.
Still for that read-out and setting: for `Cc1noc(C)c1S(=O)(=O)N(C)C[C@@H]1OCCCC[C@H](C)Oc2ccc(NC(=O)Nc3ccc4c(c3)OCO4)cc2C(=O)N([C@H](C)CO)C[C@H]1C` the value was -8.18%; for `O=C(Nc1ccccc1)[C@@H]1[C@@H](CO)[C@@H]2Cn3c(cccc3=O)[C@@H]2N1C(=O)C1CC1`, -0.104%.
On the same count and under the same terms, for `C[C@@H]1CN([C@H](C)CO)C(=O)c2cc(NC(=O)c3ccccc3)ccc2O[C@@H](C)CCCCO[C@H]1CN(C)C(=O)c1ccncc1` the value was -8.54%.
On to `C[C@H](CO)N1C[C@H](C)[C@@H](CN(C)S(=O)(=O)c2ccc(F)cc2)Oc2ccc(NC(=O)CCC(F)(F)F)cc2C1=O`, for which the activation (reporter increase) was 1.48% (at 12.5 µM) and -2.79% (at 16.7 µM).
On to `Cc1ccc(S(=O)(=O)N(C)C[C@H]2Oc3ccc(NC(=O)CCC(F)(F)F)cc3C(=O)N([C@@H](C)CO)C[C@H]2C)cc1`, for which, under “at 16.7 µM unless noted”, the activation (reporter increase) was 99.9% (active).
Same read-out and setting: for `C[C@H]1CN([C@@H](C)CO)C(=O)Cc2cc(NS(=O)(=O)c3ccccc3)ccc2O[C@@H]1CN(C)Cc1ccc(C(=O)Nc2ccccc2N)cc1` the value was -6.43%; for `Cc1ccc(S(=O)(=O)Nc2ccc3c(c2)CC(=O)N([C@@H](C)CO)C[C@H](C)[C@H](CN(C)Cc2ccc(C(=O)Nc4ccccc4N)cc2)O3)cc1`, 252% (active).
For `C[C@H]1CN([C@@H](C)CO)C(=O)Cc2cc(NS(=O)(=O)c3ccccc3)ccc2O[C@H]1CN(C)Cc1ccc(C(=O)Nc2ccccc2N)cc1`, the activation (reporter increase) (at 16.7 µM unless noted) is 71.5%.
Still for that read-out and setting: then `COc1ccc(S(=O)(=O)N(C)C[C@@H]2Oc3ccc(NC(=O)CCC(F)(F)F)cc3C(=O)N([C@@H](C)CO)C[C@H]2C)cc1`, with -0.455%; and `COCC(=O)Nc1ccc2c(c1)C(=O)N(C)[C@H]1CC[C@H](CC(=O)Nc3ccccc3)O[C@H]1CO2`, with 1.21%; and `NCC[C@@H]1CC[C@@H](NC(=O)C2CCCC2)[C@H](CO)O1`, with -3.47%.
As for `CC(C)C#Cc1ccc([C@@H]2[C@@H](CO)N3CCCCN(C(=O)c4ccc5c(c4)OCO5)C[C@H]23)cc1`, the activation (reporter increase) (at 16.7 µM unless noted) is -24%.
`Cc1c(-c2ccccc2)cn2c1-c1ccc(C)n1CC2`: where the note is “at 16.7 µM unless noted”, the activation (reporter increase) is 248% [at 12.5 µM] (active).
Consider `C[C@H]1CCCCO[C@H](CN(C)S(=O)(=O)c2cn(C)cn2)[C@@H](C)CN([C@@H](C)CO)C(=O)c2cc(NC(=O)C3CCCCC3)ccc2O1`, for which, under “at 16.7 µM unless noted”, the activation (reporter increase) was 1.57%.
As to `CCCNC(=O)N(C)C[C@@H]1Oc2ncc(C#CC(C)C)cc2C(=O)N([C@H](C)CO)C[C@H]1C`, the activation (reporter increase) (at 16.7 µM unless noted) was -5.52%.
Same read-out and setting: then `CN1c2ccc(-c3ccccc3)cc2[C@H]2[C@H](CCN2C(=O)c2ccc3c(c2)OCO3)[C@H]1CO`, with 72.9%; and `O=C(COc1ccc(Cl)cc1)Nc1ccc2c(c1)OCO2`, with -4.55% [at 12.5 µM]; and `CC(C)CNS(=O)(=O)c1ccc(C(=O)Nc2ccc3c(c2)OCO3)cc1`, with 39.9% [at 12.5 µM].
The same measure, in the same setting: then `CC(C)CNS(=O)(=O)c1ccc(OCC(=O)Nc2ccc3c(c2)OCO3)c(Cl)c1`, with 303% [at 12.5 µM] (active); and `CO[C@H]1CN(C)C(=O)c2ccc(NS(=O)(=O)c3ccccc3C)cc2OC[C@H](C)NC[C@H]1C`, with 6.89%; and `C[C@@H]1CN([C@H](C)CO)C(=O)c2cc(NC(=O)NC3CCCCC3)ccc2O[C@@H](C)CCCCO[C@H]1CN(C)S(C)(=O)=O`, with -11.1%.
`Cc1cc(C(=O)N/N=C\C(Br)=C\c2ccccc2)c(C)o1`: where the note is “at 16.7 µM unless noted”, the activation (reporter increase) was 1.4% [at 12.5 µM].
Same read-out and setting: then `O=S(=O)(Nc1ccc(Oc2ncccn2)c(Cl)c1)c1ccc(F)cc1`, with 8.55% [at 12.5 µM].
With `O=C(C[C@@H]1C[C@@H]2c3cc(NC(=O)c4ccc5c(c4)OCO5)ccc3O[C@@H]2[C@@H](CO)O1)NCC1CC1`, the activation (reporter increase) (at 16.7 µM unless noted) is -4.14%.
Consider `COCCn1c(SCC(=O)c2[nH]c(C)c(C(C)=O)c2C)nc2ccccc2c1=O`, for which the activation (reporter increase) (at 16.7 µM unless noted) is 272% [at 12.5 µM] (active).
The same measure, in the same setting: then `COc1ccc(CN(C)C[C@H]2Oc3c(NS(=O)(=O)c4ccccc4)cccc3C(=O)N([C@@H](C)CO)C[C@H]2C)cc1`, with 4.79%; and `C[C@@H]1CN([C@@H](C)CO)S(=O)(=O)c2ccc(-c3cccc(C(=O)N(C)C)c3)cc2O[C@@H]1CN(C)C(=O)Nc1ccccc1`, with 18.2%.
Same read-out and setting: then `C[C@H](CO)N1C[C@H](C)[C@H](CN(C)C)Oc2ccc(NC(=O)c3ccncc3)cc2CC1=O`, with 5.36%; and `Cc1cc(C(=O)CCC(=O)NNC(=O)c2ccccc2O)c(C)s1`, with -0.772% [at 12.5 µM]; and `COc1ccc(OCCCC(=O)NCCc2ccccc2)cc1`, with 223% [at 12.5 µM] (active).
Consider `COc1ccc(NC(=O)N(C)C[C@@H]2Oc3ccc(NC(=O)Cc4cn(C)c5ccccc45)cc3CC(=O)N([C@@H](C)CO)C[C@H]2C)cc1`, for which the activation (reporter increase) (at 16.7 µM unless noted) was -1.9%.
In the case of `COc1ccc(CNS(=O)(=O)c2cc3c4c(c2)CCN4C(=O)CC3)cc1`, under “at 16.7 µM unless noted”, the activation (reporter increase) is 2.78% [at 12.5 µM].
Take `CO[C@H]1CN(C)C(=O)c2ccc(NC(=O)Cc3ccccc3)cc2OC[C@@H](C)N(C(C)=O)C[C@H]1C`: the activation (reporter increase) (at 16.7 µM unless noted) is -19.6%.
Still for that read-out and setting: then `COCCNC(=O)C[C@@H]1CC[C@H]2[C@H](COc3ccc(NS(=O)(=O)c4ccc(Cl)cc4)cc3C(=O)N2C)O1`, with 12.5%.
`COc1ccc(OC)c(S(=O)(=O)Nc2cccc(-c3ccc4nncn4n3)c2)c1`: the activation (reporter increase) (at 16.7 µM unless noted) is 333% [at 12.5 µM] (active).
Same read-out and setting: for `O=C(C[C@@H]1CC[C@H]2[C@@H](COC[C@@H](O)CN2C(=O)c2ccc3c(c2)OCO3)O1)NC1Cc2ccccc2C1` the value was 5.8%; for `O=C(C1CCC1)N1CCCCN2[C@H](C1)[C@@H](c1ccc(C#CC3CCCC3)cc1)[C@@H]2CO`, -25.6%.
Same read-out and setting: for `OC[C@@H]1[C@H](c2ccc(C#CC3CC3)cc2)[C@@H]2CN(CCC(F)(F)F)CCCCN12` the value was 12.9%; for `C[C@H](CO)N1C[C@H](C)[C@H](CN(C)C(=O)Nc2cccc3ccccc23)OCCCC[C@H](C)Oc2ccc(NC(=O)Nc3ccc4c(c3)OCO4)cc2C1=O`, 6.96%.
Still for that read-out and setting: for `C[C@@H]1CN([C@H](C)CO)C(=O)c2cccc(NS(=O)(=O)c3ccc(F)cc3)c2O[C@@H]1CN(C)S(=O)(=O)c1ccccc1` the value was -5.32%; for `CCCC(=O)Nc1ccc2c(c1)C(=O)N(C)[C@H]1CC[C@@H](CC(=O)NCc3cccc(F)c3)O[C@H]1CO2`, 120% (active).
Regarding `CCOc1ccc(C(=O)Nc2cccc(-c3ccc4nncn4n3)c2)cc1`, the activation (reporter increase) (at 16.7 µM unless noted) is -5.49% [at 12.5 µM].
Take `COc1ccc(C)cc1S(=O)(=O)Nc1cccc(Cl)c1Cl`: where the note is “at 16.7 µM unless noted”, the activation (reporter increase) is 66.7% [at 12.5 µM].
For `Cc1ccc(S(=O)(=O)Nc2ccc3ncccc3c2)cc1`, the activation (reporter increase) (at 16.7 µM unless noted) was 146% [at 12.5 µM] (active).
Still for that read-out and setting: then `Cc1cc(-c2ccc(C)c(S(=O)(=O)Nc3ccc(S(N)(=O)=O)cc3)c2)on1`, with 5.41% [at 12.5 µM].
